# From PubChem BioAssay (NCATS)
# “And” between values parts separate entries of the source, which are not always exact repeats. Equal entries are not always repeated. Records with an inconclusive call do not appear. A call without a number means that no potency is given here. The source made the active and inactive calls. Unless noted, calls come from the whole dose curve; as a rule, active = well fitted curve in the direction sought with a large enough effect; inconclusive = small, poorly fitted or top-dose-only effect, or another doubt; inactive = no such curve, though single readings can be large; an effect the other way counts as inactive or inconclusive.
# What was measured:
# [1] = molecular target: Voltage-gated inwardly rectifying potassium channel KCNH2 (Homo sapiens) (UniProt Q12809); assay: qHTS Assay for Small Molecule Inhibitors of the Human hERG Channel Activity (AID 588834); details: U2OS BacMam hERG, FluxOR thallium flux fluorescence; series mostly up to 46.1 µM;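 note: lower thallium flux fluorescence means stronger hERG block; nearly all actives have a fitted effect of over 50% in size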; note: potency is the fitted concentration of half-maximal effect
# Outline: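 U2OS cells transduced with hERG via BacMam (MOI ~100), plated 2000/well, loaded with FluxOR thallium dye, compound ~10 min, then stimulation buffer; fluorescence decrease read kinetically; AC50 from Hill fits.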
# [2] = molecular target: Luciferin 4-monooxygenase (Photinus pyralis) (UniProt P08659); assay: Biochemical firefly luciferase enzyme assay for NPC (AID 624030); note: nearly all actives have a fitted effect of over 70% in size; note: potency is the fitted concentration of half-maximal effect; details: purified P. pyralis luciferase, luminescence, 5 min; series mostly up to 58.6 µM
# Outline: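 Direct inhibition of firefly luciferase enzyme (10 nM final, 50 mM Tris Acetate) assessed by luminescence within 5 minutes. Percent activity scaled between DMSO and PTC124 positive control, with concentration-effect curves classified by fit quality and response.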
# [3] = S16 Schwann cell viability assay (CellTiter-Glo assay) (AID 624031); details: S16 rat Schwann cells viability, 24 h; series mostly up to 57.5 µM; note: nearly all actives have a fitted effect of over 70% in size; note: potency is the fitted concentration of half-maximal effect
# Outline: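 Cells were seeded at 500-750 per well in phenol red-free DMEM with 10% FBS and left overnight. Compounds or DMSO were pinned in, incubation ran 24 h at 37 °C/5% CO2, then CellTiter-Glo reagent was added and luminescence measured.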
# [4] = S16 Schwann cell PMP22 intronic element firefly luciferase assay (AID 624032); details: S16 rat Schwann cells, PMP22 element FLuc, 24 h; series mostly up to 57.5 µM; note: nearly all actives have a fitted effect of over 30% in size; note: potency is the fitted concentration of half-maximal effect
# Outline: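 Luciferase reporter of PMP22 intronic-element expression in stably transfected S16 rat Schwann cells, read by ONE-Glo luminescence after 24 h compound exposure at 37 C. Activity scaled between DMSO (0%) and positive-control PTC124; concentration-effect curves quality-classified.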
# [5] = S16 Schwann cell PMP22 intronic element beta-lactamase assay (AID 624044; calls by dose curve; note: nearly all actives have a fitted effect of over 15% in size; note: potency is the fitted concentration of half-maximal effect); details: S16 rat Schwann cells, PMP22 element beta-lactamase FRET, 24 h; series mostly up to 38.3 µM
# Outline: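 Rat S16 Schwann cells with beta-Lac driven by a PMP22 intronic element, compound-treated 24 h at 37 °C. LiveBLAzer FRET B/G read: 460 nm normalized to potassium clavulanate vs DMSO; 535 nm FRET as viability; concentration-effect curves classified.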
# [6] = qHTS of Trypanosoma Brucei Inhibitors: LOPAC Validation (AID 624147); details: purified enzyme assay, luminescence, 45 min; series mostly up to 57.5 µM
# Outline: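 Quantitative HTS: titrated library compounds versus trypanosomal pyruvate kinase in TEA buffer (pH 7.2) containing KCl, MgCl2, BSA and Tween-20. Reactions were initiated with ADP, 130 uM final. Kinase-Glo Plus luminescence was read after 45 min at RT.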
# [7] = molecular target: Glucagon-like peptide 1 receptor (Homo sapiens) (UniProt P43220); assay: qHTS of GLP-1 Receptor Agonists: LOPAC Validation (AID 624148); details: GLP-1R agonist cell assay; series mostly up to 46.1 µM;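 note: luminescence from a luciferase reporter switched on by cAMP; higher luminescence signal means agonism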
# Outline: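 Agonism scored as increased luciferase luminescence driven by cAMP in HEK293 clones carrying GLP-1R. Cells settled 12 hours, received compound for 4-6 hr at 37 deg C, 5% CO2, and were read after 12 min detection reagent at RT.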
# [8] = molecular target: Glutaminase kidney isoform, mitochondrial (Homo sapiens) (UniProt O94925); assay: qHTS for Inhibitors of Glutaminase (GLS): LOPAC Validation (AID 624146); details: glutaminase enzyme activity inhibition; series mostly up to 46.1 µM; note: nearly all actives have a fitted effect of over 60% in size; note: potency is the fitted concentration of half-maximal effect
# Outline: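 Enzyme dispensed in phosphate buffer (45 mM, pH 8.2, 0.02% Tween-20), compounds pinned in, then 1 mM L-glutamine solution and the glutamate oxidase–HRP–Amplex Red mix added; fluorescence read immediately and again after 30 min at room temperature.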
# Glucagon-like peptide 1 receptor (Homo sapiens), sequence (P43220 whole entry, looked up): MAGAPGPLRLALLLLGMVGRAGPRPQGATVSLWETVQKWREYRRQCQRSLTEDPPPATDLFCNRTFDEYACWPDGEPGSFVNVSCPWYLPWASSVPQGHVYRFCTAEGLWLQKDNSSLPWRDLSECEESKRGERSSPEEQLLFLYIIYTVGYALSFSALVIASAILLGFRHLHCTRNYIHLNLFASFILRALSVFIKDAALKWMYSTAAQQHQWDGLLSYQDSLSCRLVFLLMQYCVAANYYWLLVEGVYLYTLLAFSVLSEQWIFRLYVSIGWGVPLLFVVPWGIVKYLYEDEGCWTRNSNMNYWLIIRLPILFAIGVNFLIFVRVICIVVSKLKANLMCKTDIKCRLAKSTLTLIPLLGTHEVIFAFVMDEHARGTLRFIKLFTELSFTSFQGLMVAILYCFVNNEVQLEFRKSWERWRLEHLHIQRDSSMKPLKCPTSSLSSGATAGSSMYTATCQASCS
# Voltage-gated inwardly rectifying potassium channel KCNH2 (Homo sapiens), sequence (Q12809 whole entry, looked up): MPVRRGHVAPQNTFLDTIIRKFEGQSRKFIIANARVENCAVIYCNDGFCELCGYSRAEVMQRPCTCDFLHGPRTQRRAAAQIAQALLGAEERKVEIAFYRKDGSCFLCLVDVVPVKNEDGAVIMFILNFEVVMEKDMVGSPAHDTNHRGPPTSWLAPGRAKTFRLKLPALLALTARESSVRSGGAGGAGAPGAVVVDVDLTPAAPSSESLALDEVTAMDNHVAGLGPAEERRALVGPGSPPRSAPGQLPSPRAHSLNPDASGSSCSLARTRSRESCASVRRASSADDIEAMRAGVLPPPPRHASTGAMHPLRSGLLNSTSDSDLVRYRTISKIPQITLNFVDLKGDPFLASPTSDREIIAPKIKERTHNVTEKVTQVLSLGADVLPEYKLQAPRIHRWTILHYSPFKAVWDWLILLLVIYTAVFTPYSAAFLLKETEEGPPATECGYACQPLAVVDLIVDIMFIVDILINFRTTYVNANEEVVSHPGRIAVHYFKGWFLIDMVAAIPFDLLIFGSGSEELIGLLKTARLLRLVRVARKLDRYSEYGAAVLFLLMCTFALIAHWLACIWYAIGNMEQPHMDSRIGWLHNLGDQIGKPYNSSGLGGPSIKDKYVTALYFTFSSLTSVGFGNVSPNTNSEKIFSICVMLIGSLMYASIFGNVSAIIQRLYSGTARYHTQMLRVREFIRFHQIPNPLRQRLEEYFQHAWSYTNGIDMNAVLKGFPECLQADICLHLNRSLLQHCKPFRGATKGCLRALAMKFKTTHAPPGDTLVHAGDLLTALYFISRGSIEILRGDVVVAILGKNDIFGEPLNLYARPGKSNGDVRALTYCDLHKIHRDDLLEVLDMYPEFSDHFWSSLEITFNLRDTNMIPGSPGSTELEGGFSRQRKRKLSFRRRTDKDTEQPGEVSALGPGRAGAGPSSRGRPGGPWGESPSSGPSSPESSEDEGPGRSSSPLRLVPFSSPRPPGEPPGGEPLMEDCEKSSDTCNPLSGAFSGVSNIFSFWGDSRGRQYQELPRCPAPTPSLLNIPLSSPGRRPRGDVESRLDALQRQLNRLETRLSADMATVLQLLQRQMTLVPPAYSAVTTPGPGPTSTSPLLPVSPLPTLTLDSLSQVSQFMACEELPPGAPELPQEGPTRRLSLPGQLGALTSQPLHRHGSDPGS
# Luciferin 4-monooxygenase (Photinus pyralis), sequence (P08659 whole entry, looked up): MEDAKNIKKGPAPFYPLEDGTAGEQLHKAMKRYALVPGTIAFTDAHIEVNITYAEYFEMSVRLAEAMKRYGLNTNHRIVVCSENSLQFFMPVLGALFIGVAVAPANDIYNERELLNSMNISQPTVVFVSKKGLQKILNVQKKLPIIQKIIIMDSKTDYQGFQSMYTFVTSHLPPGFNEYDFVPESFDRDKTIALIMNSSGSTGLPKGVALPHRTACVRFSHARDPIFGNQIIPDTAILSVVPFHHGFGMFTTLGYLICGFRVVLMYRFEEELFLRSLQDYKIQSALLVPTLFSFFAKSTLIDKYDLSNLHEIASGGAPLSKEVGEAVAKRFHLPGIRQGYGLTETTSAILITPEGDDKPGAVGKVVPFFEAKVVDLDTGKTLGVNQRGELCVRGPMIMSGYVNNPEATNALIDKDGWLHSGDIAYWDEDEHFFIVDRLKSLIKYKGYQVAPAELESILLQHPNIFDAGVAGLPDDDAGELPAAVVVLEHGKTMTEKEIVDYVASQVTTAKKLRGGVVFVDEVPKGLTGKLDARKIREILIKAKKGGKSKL
# Glutaminase kidney isoform, mitochondrial (Homo sapiens), sequence (O94925 whole entry, looked up, canonical isoform): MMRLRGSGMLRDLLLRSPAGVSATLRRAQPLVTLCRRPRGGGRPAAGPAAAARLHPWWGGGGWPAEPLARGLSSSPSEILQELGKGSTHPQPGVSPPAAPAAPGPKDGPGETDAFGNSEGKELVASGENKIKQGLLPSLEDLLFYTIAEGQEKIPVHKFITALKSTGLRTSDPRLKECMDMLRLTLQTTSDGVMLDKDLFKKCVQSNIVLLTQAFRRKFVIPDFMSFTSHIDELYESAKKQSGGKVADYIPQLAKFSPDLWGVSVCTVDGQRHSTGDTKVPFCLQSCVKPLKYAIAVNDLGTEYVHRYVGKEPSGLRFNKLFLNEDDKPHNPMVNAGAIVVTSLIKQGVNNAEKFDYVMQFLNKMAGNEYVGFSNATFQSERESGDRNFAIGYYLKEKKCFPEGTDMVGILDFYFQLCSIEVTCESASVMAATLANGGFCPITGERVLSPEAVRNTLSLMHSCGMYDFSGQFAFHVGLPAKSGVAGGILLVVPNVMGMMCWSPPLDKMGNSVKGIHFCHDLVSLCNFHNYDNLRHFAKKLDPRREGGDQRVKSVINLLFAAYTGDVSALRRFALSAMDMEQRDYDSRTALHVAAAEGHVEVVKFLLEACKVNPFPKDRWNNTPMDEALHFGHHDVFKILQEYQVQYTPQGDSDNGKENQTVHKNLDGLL
compound,measurement,setting,value
C#CCOC(C(=O)OCCN(C)C)(c1ccccc1)c1ccccc1,Potency,[1],inactive
same,Potency,[2],inactive
same,Potency,[3],inactive
same,Potency,[4],inactive
same,Potency,[5],inactive
Cc1ccc(-c2nc3ccc(C)cn3c2CC(=O)N(C)C)cc1,Potency,[1],inactive
same,Potency,[2],inactive
same,Potency,[3],inactive
same,Potency,[4],inactive
same,Potency,[5],inactive
CN(C)CCc1ccc(O)cc1,Potency,[1],inactive
same,Potency,[2],inactive
same,Potency,[3],inactive
same,Potency,[4],inactive
CCCC1CCCCN1 (centres undefined),Potency,[1],inactive
same,Potency,[3],inactive
same,Potency,[4],inactive
CCC(C(N)=O)N1CCCC1=O (centres undefined),Potency,[1],inactive
same,Potency,[2],inactive
same,Potency,[3],inactive
same,Potency,[4],inactive
Cc1ccc(S(=O)(=O)N[C@@H](CCCCN)C(=O)CCl)cc1,Potency,[1],inactive
same,Potency,[2],inactive
same,Potency,[3],inactive
same,Potency,[4],inactive
same,Potency,[5],inactive
same,outcome,[6],inactive
same,outcome,[7],inactive
CCN(CC)CCN1C(=O)CN=C(c2ccccc2F)c2cc(Cl)ccc21,Potency,[1],3.98 µM (active)
same,Potency,[3],inactive
same,Potency,[4],inactive
same,Potency,[5],inactive
NCCc1cc(O)c(O)cc1O,Potency,[1],inactive
same,Potency,[3],inactive
same,Potency,[4],inactive
same,Potency,[5],inactive
Cc1ncc(CNC(=O)N(CCCl)N=O)c(N)n1,Potency,[1],inactive
same,Potency,[3],inactive
same,Potency,[4],inactive
same,Potency,[5],inactive
same,Potency,[8],inactive
same,outcome,[6],inactive
same,outcome,[7],inactive
CC(=O)[C@H]1CC[C@H]2[C@@H]3CC[C@H]4C[C@H](O)CC[C@]4(C)[C@H]3C(=O)C[C@]12C,Potency,[5],inactive
same,Potency,[8],inactive
same,outcome,[6],inactive
same,outcome,[7],inactive
NCC1(CC(=O)O)CCCCC1,Potency,[1],inactive
same,Potency,[3],inactive
same,Potency,[4],inactive
same,Potency,[8],inactive
same,outcome,[6],inactive
same,outcome,[7],inactive
Fc1ccc(C(OCCN2CCN(CCCc3ccccc3)CC2)c2ccc(F)cc2)cc1,Potency,[3],32.2 µM (active)
same,Potency,[4],28.7 µM (active)
same,outcome,[6],inactive
same,outcome,[7],inactive
COC[C@H]1OC(=O)c2coc3c2[C@@]1(C)C1=C(C3=O)C2CCC(=O)[C@@]2(C)C[C@H]1OC(C)=O (some centres undefined),Potency,[8],11.2 µM (active)
same,outcome,[6],inactive
same,outcome,[7],inactive
CCC1(C2=NCCN2)Cc2ccccc2O1 (centres undefined),Potency,[1],inactive
same,Potency,[3],inactive
same,Potency,[4],inactive
same,outcome,[6],inactive
same,outcome,[7],inactive
CC(CCc1ccccc1)NC(C)C(O)c1ccc(O)cc1 (centres undefined),Potency,[1],7.08 µM (active) and 2 µM (active)
same,Potency,[3],inactive
same,outcome,[6],inactive
CC(=O)Oc1ccccc1C(=O)Nc1ncc([N+](=O)[O-])s1,Potency,[2],0.721 µM (active)
same,Potency,[4],inactive
O=C(O)c1ccc2[nH]cc(CCCCN3CC=C(c4ccccc4)CC3)c2c1,Potency,[1],inactive
same,Potency,[4],inactive
Cc1cccc(C)c1NC(=O)CN1CCCC1=O,Potency,[8],inactive
same,outcome,[6],inactive
same,outcome,[7],inactive
CC(O)(CS(=O)(=O)c1ccc(F)cc1)C(=O)Nc1ccc(C#N)c(C(F)(F)F)c1 (centres undefined),Potency,[8],inactive
same,outcome,[6],inactive
same,outcome,[7],inactive
O=C1NCN(c2ccccc2)C12CCN(CC1COc3ccccc3O1)CC2 (centres undefined),Potency,[1],6.31 µM (active) and 7.94 µM (active)
same,Potency,[5],inactive
same,Potency,[8],inactive
same,outcome,[6],inactive
same,outcome,[7],inactive
CNCCC(Oc1ccc(C(F)(F)F)cc1)c1ccccc1 (centres undefined),Potency,[4],inactive
CCCSc1ccc2nc(NC(=O)OC)[nH]c2c1,Potency,[4],inactive
same,Potency,[5],1.07 µM (active)
CN1CCc2cccc3c2[C@H]1Cc1ccc(O)c(O)c1-3,Potency,[3],32.2 µM (active)
COc1ccc(C(=O)c2c(C)n(CCN3CCOCC3)c3ccccc23)cc1,Potency,[1],inactive
same,Potency,[5],inactive
Cc1c(OCC(F)(F)F)ccnc1CS(=O)c1nc2ccccc2[nH]1 (centres undefined),Potency,[4],inactive
CC[C@@H](CO)NC(=O)[C@@H]1C=C2c3cccc4c3c(cn4C)C[C@H]2N(C)C1,Potency,[1],inactive
same,Potency,[3],inactive
same,Potency,[4],inactive
same,Potency,[5],inactive
same,outcome,[7],inactive
c1ccc(C2CC2)c(OCC2=NCCN2)c1,Potency,[1],inactive
same,Potency,[3],inactive
same,Potency,[4],inactive
same,Potency,[8],inactive
same,outcome,[6],inactive
same,outcome,[7],inactive
N[C@@H](Cc1ccc(N(CCCl)CCCl)cc1)C(=O)O,Potency,[2],inactive
same,Potency,[4],9.07 µM (active)
NN=C(N)N,Potency,[1],inactive
same,Potency,[3],inactive
same,Potency,[4],inactive
same,Potency,[8],inactive
same,outcome,[6],inactive
same,outcome,[7],inactive
CO[C@]12CC[C@@]3(C[C@@H]1[C@](C)(O)C(C)(C)C)[C@@H]1Cc4ccc(O)c5c4[C@@]3(CCN1CC1CC1)[C@H]2O5,Potency,[2],inactive
C[C@@H]1O[C@@H](O[C@H]2C[C@@H](O)[C@]3(CO)[C@H]4[C@H](O)C[C@]5(C)[C@@H](C6=CC(=O)OC6)CC[C@]5(O)[C@@H]4CC[C@]3(O)C2)[C@H](O)[C@H](O)[C@H]1O,Potency,[1],inactive
same,Potency,[8],inactive
same,outcome,[6],inactive
same,outcome,[7],inactive
O=c1[nH]cc(F)c(=O)[nH]1,Potency,[5],5.62 µM (active)
CCC(COC(=O)c1cc(OC)c(OC)c(OC)c1)(c1ccccc1)N(C)C (centres undefined),Potency,[3],inactive
same,Potency,[4],inactive
same,Potency,[5],inactive
NC(=Nc1ccccc1)Nc1ccccc1,Potency,[2],inactive
same,Potency,[5],inactive
c1ccc2c(c1)OCC(C1=NCCN1)O2 (centres undefined),Potency,[1],inactive
same,Potency,[8],inactive
same,outcome,[6],inactive
same,outcome,[7],inactive
